From PubChem BioAssay AID1347131 (National Center for Advancing Translational Sciences (NCATS), 2019)
About 2,000 (0.49%) of roughly 410,000 compounds were called active. Inconclusive results (about 8%) are left out. Calls follow the shape of the full dose curve; tested in HEK293 reporter line. The entries come from a sample that favours actives as a whole. Entries that show only a call come without a potency.

assay: qHTS Assay for Foot and Mouth Disease Virus Antivirals: Primary Screen against the MLPCN compound library; conditions: FMDV antiviral cell-based qHTS; series mostly up to 57.9 µM; also: nearly all actives have a fitted effect of over 55% in size
Potency is read from the fitted curve at half-maximal effect.

Row | SMILES | Potency
1 | Cc1cc(-c2nc3cc(F)ccc3s2)ccc1N | 12.6 µM (active)
2 | Cc1nn(CC(C)C)c(Cl)c1C(=O)N(C)CC(=O)Nc1ccc(Cl)cc1 | inactive
3 | O=C(Nc1cccc(S(=O)(=O)N2CCCCC2)c1)c1cnccn1 | inactive
4 | CC(=O)N(Cc1cc2cc(C)ccc2[nH]c1=O)c1cccc(C)c1C | inactive
5 | CN(C)c1ccc(/C=C/c2ccc3ccccc3n2)cc1 | inactive
6 | COc1ccccc1-c1nc(-c2ccccc2)nc(N2CCN(C)CC2)c1C#N | inactive
7 | O=C(Nc1cccc(N2C(=O)C3CCCCC3C2=O)c1)c1ccccc1 (stereo unspecified) | 14.1 µM (active)
8 | N#Cc1cc2c(nc1SCC(=O)Nc1ccc(OC(F)(F)F)cc1)C1CCN2CC1 | 15.8 µM (active)
9 | COc1ccc2[nH]cc(CCNc3ncncc3-c3ccoc3)c2c1 | 22.4 µM (active)
10 | O=C(OC(C(=O)Nc1ccc(Cl)cc1C(F)(F)F)c1ccccc1)c1c(Cl)cccc1Cl (stereo unspecified) | inactive
11 | COc1ccc(C(=O)NNC(=O)c2ccccn2)cc1 | inactive
12 | COCCn1c(C)cc(C(=O)COC(=O)c2ccc[nH]c2=O)c1C | inactive
13 | O=C1c2ccccc2C(=O)C1c1ccnc2ccccc12 | 14.1 µM (active)
14 | COc1ccc(Oc2ncc3nc(-c4ccccc4)c(=O)n(CCC#N)c3n2)cc1 | inactive
15 | CCOC(=O)/C(O)=C(\C#N)c1nc2ccccc2[nH]1 | inactive
16 | O=C(/C=C/c1cccs1)c1cc(Cl)ccc1OC(=O)N1CCOCC1 | 17.8 µM (active)
17 | CCc1ccccc1NC(=O)Cn1nc(C)c2nn(-c3ccc(Cl)cc3)c(C)c2c1=O | inactive
18 | Cc1oc(-c2cccs2)nc1CSCC(=O)N1CCC2(CC1)OCCO2 | inactive
19 | Cc1nnsc1C(=O)N/N=C/c1ccc2ccccc2c1O | inactive
20 | O=C(CSc1nnc(NC(=O)c2ccc3c(c2)OCO3)s1)NCc1ccco1 | 17.8 µM (active)
21 | COc1cc(OC)cc(C(=O)N[C@H](C(=O)Nc2nc3ccccc3[nH]2)C(C)C)c1 | inactive
22 | Cc1ccc(CN2CCc3nc(N4CCN(c5ccccc5F)CC4)ncc3C2)s1 | inactive
23 | CC1Cc2ccccc2N1c1ncnc(N)c1[N+](=O)[O-] (stereo unspecified) | inactive
24 | COc1ccccc1C(CNC(=O)c1ccc(-c2ccccc2Cl)o1)N1CCCC1 (stereo unspecified) | inactive
25 | COc1ccc(NC(=S)N2CCN(Cc3ccc(C)cc3)CC2)cc1 | inactive
26 | CCCC(=O)Nc1ccc2nc(C)n(Cc3ccccc3Cl)c(=O)c2c1 | inactive

Row | SMILES | Potency
27 | Cc1ccc2nc(-c3ccc(NC(=O)COC(=O)c4cncc(Br)c4)cc3)sc2c1 | 17.8 µM (active)
28 | CCc1noc(C)c1C(=O)Nc1nc(-c2ccc(Cl)cc2Cl)c(C)s1 | inactive
29 | CC1(C)NC(=O)N(CCCCOc2ccc3c(c2)CCC3)C1=O | inactive
30 | O=C(Nc1ccccc1)Nc1ccc(O)c2ccccc12 | inactive
31 | CCOC(=O)c1sc(NC(=O)c2ccc(S(=O)(=O)N3CCCCC3)cc2)nc1-c1ccccc1 | inactive
32 | CCOC(=O)C1CCN(S(=O)(=O)c2cccc(C(=O)Nc3ccccc3)c2)CC1 | inactive
33 | COC(=O)c1ccc2nc(-c3ccc(C#N)cc3)c(Cc3ccsc3)n2c1 | inactive
34 | O=C(CCCc1nc2ccccc2s1)N1CCN(S(=O)(=O)c2cccs2)CC1 | 25.1 µM (active)
35 | COc1ccc2c(CC(=O)Nc3ccccc3N3CCOCC3)coc2c1 | inactive
36 | O=C1NC(=O)N(CCc2ccc(F)cc2)C(=O)/C1=C/C=C/c1ccccc1 | 10 µM (active)
37 | N#CC1=C(N)C(C#N)(C#N)[C@H](c2ccoc2)[C@H]2CN(Cc3ccccc3)CC=C12 | inactive
38 | Cn1ncc(S(=O)(=O)Cc2ccccc2)c(Cl)c1=O | 20 µM (active)
39 | COc1ccc2[nH]cc(CCNc3ccnc(-c4c(C)noc4C)n3)c2c1 | inactive
40 | Cc1c(NC(=O)CN2CCN(c3cccc(Cl)c3)CC2)c(=O)n(-c2ccccc2)n1C | inactive
41 | COc1ccc(-c2cccc([C@H]3[C@@H]4C=CC[C@@H](C)[C@@H]4C(=O)N3Cc3ccccc3)c2)cc1 | inactive
42 | Cc1ccc(CS(=O)(=O)c2ncc(Cl)c(C(=O)Nc3nc4ccc(F)cc4s3)n2)cc1 | inactive
43 | C=C1C(C)C2C(Cc3ccccc3)NC(=O)C23OC(=O)/C=C/C(O)CCCC(C)C/C=C/C3C1O (stereo unspecified) | inactive
44 | CCCCn1c(N)c(N(CCC(C)C)C(=O)c2ccc3c(c2)OCO3)c(=O)[nH]c1=O | inactive
45 | COc1ccc(C)cc1NC(=O)C1CCN(S(=O)(=O)c2ccccc2)CC1 | inactive
46 | COc1cc2c(cc1NC(=O)c1cc(-c3ccncc3)nc3ccccc13)oc1ccccc12 | inactive
47 | CN(c1ccccc1)S(=O)(=O)c1ccc(Cl)c(C(=O)Nc2nc3ccccc3[nH]2)c1 | inactive
48 | COc1ccc(CC(=O)Nc2nc(-c3ccc(OC)c(OC)c3)cs2)cc1OC | inactive
49 | O=C(NC1CC1)C1CCN(S(=O)(=O)c2cc([N+](=O)[O-])ccc2Cl)CC1 | inactive
50 | O=C(CSc1nnc2c(Cl)cc(Cl)cn12)N1CCOCC1 | inactive
51 | O=C1/C(=C\c2ccccc2)C[C@@]2(O)[C@H]3Cc4ccc(O)c5c4[C@@]2(CCN3CC2CC2)[C@H]1O5 | 10 µM (active)
52 | Cc1ccc(S(=O)(=O)N(C)CCCC(=O)Nc2cc(C)ccc2C)cc1 | inactive

Row | SMILES | Potency
53 | CN(c1ccc(C(=O)NCc2cccnc2)cc1)S(=O)(=O)c1ccc(Cl)cc1 | inactive
54 | O=C(Nc1ccccc1)N1CCCN(c2ccc(C(F)(F)F)cn2)CC1 | inactive
55 | Cc1ccccc1CS(=O)(=O)c1cn(CC(=O)N2CCC(C)CC2)c2ccccc12 | inactive
56 | Cc1ccc(-c2noc(-c3ccc(N4CCCCC4)c([N+](=O)[O-])c3)n2)cc1 | inactive
57 | CC(C)CNc1nc2c(c(=O)n(C)c(=O)n2C)n1Cc1cccc(Br)c1 | inactive
58 | CCC1Sc2ccc(S(=O)(=O)CCC(=O)NCc3ccco3)cc2NC1=O (stereo unspecified) | inactive
59 | CCn1cc(C(=O)OCC(=O)OC2CC(C)CCC2C(C)C)c(=O)c2ccc(C)nc21 (stereo unspecified) | 22.4 µM (active)
60 | O=C(Nc1ccc(N2CCOCC2)c(Cl)c1)c1c(F)c(F)c(F)c(F)c1F | inactive
61 | O=C(N/N=C/c1ccc2ncccc2c1)c1ccco1 | 14.1 µM (active)
62 | Cc1cc(C)n2nc(C)c(-c3ccc(Cl)cc3)c2n1 | inactive
63 | CCOC(=O)c1sc2nc(CC(=O)OC)nc(N3CCN(c4ccc(OC)cc4)CC3)c2c1C | inactive
64 | COc1ccccc1S(=O)(=O)Cc1ccc(C(=O)NCc2ccc3c(c2)OCO3)o1 | inactive
65 | O=C(Nc1ccc(Br)cc1)c1cccc(N2C(=O)C3CCCCC3C2=O)c1 (stereo unspecified) | inactive
66 | COc1ccc(NC(=O)CN(C)C(=O)c2cccc(S(=O)(=O)N3CCN(c4ccccc4)CC3)c2)cc1 | inactive
67 | CCOC(=O)c1cc(C)n(CC2CCC(C(=O)Nc3ccc(OC)cc3)CC2)c1C (stereo unspecified) | inactive
68 | CCOCCCNC(=S)N1CCN(c2nc(-c3ccccc3)cs2)CC1 | inactive
69 | CCN(CC)S(=O)(=O)c1ccc(C)c(NC(=O)CSc2nc3ccc(C)cc3[nH]2)c1 | inactive
70 | Cc1cc(C)cc(-n2ccnc2SCC(=O)Nc2ccccc2F)c1 | inactive
71 | O=C(Nc1cccc(C(F)(F)F)c1)c1ccc2c(c1)nnn2C1CCCC1 | 12.6 µM (active)
72 | CCOC(=O)c1cc(-c2ccccc2)n(CCC(=O)N2CCN(c3ccccc3OC)CC2)c1C | inactive
73 | COC(=O)c1ccc(CSc2ccc3nnc(-c4ccc(F)cc4)n3n2)o1 | inactive
74 | N#C/C(=C/c1ccc(N2CCCCC2)o1)C(=O)NCCc1c[nH]c2ccccc12 | inactive
75 | O=C1CCCN2N=C(SCC(=O)Nc3ccc(OC(F)(F)F)cc3)SC2=N1 | inactive
76 | COc1cccc(CNC(=O)Cn2cc3c(n2)-c2c(oc(C(=O)N4CCOCC4)c2C)CC3)c1 | inactive
77 | Cc1ccc(CSCC(=O)N2CCN(Cc3ccc4c(c3)OCO4)CC2)cc1 | inactive
78 | Cc1nc2cc(C(F)(F)F)ccc2n1C1CCN(Cc2nnnn2Cc2cccs2)CC1 | inactive

Row | SMILES | Potency
79 | CCc1ccc(C2CC(c3cccc(OC)c3)n3nc(N)nc3N2)cc1 (stereo unspecified) | inactive
80 | CCOc1ccc(N2C(=O)S/C(=C\c3cc(OC)c(OC)c(OC)c3)C2=O)cc1 | 10 µM (active)
81 | Cc1cc(C)cc(-n2c(SCC(=O)Nc3cccc(F)c3)nc3c([nH]c4ccccc43)c2=O)c1 | inactive
82 | CC(=O)NNC(=S)NC(=O)C(c1ccccc1)c1ccccc1 | inactive
83 | Nc1cc(C(=O)OCC(=O)NCCNC(=O)COC(=O)c2ccc(Cl)c(N)c2)ccc1Cl | inactive
84 | Cc1ccc(-c2ccc(=O)n(Cc3cc(C)ccc3C)n2)cc1 | inactive
85 | CCOc1ccc(-c2nnc3ccc(SC(C)C)nn23)cc1 | inactive
86 | COc1cccc2[nH]c3c(N4CCc5ccccc5C4)ncnc3c12 | inactive
87 | CCc1ccc2oc(-c3cc(N)ccc3Cl)nc2c1 | 17.8 µM (active)
88 | Cc1ccc2nc(NC(=O)CSc3nccn3Cc3ccc(F)cc3)sc2c1 | inactive
89 | Cc1cccc(C(=O)O/N=C(\N)Cc2cccc3ccccc23)c1 | inactive
90 | CCOc1ccc(CN2CCNC(=O)C2CC(=O)NCCc2nc(C)c3c(n2)CCC3)cc1 (stereo unspecified) | inactive
91 | Cc1ccc(OCCSc2nc3ccc(NC(=O)c4ccc(F)cc4)cc3s2)cc1 | inactive
92 | C/C(N)=C(/C#N)C(=O)CSc1nc2ccc(C)cc2[nH]1 | 22.4 µM (active)
93 | O=C(NCCC1=CCCCC1)c1ccc(F)cc1 | 14.1 µM (active)
94 | CCOC(=O)c1cc(-c2ccccc2)sc1NC(=O)CCN1C(=O)c2ccccc2C1=O | inactive
95 | O=C1NC(=O)N(Cc2ccccc2)C(=O)/C1=C\N1CCCc2ccccc21 | inactive
96 | O=C(Nc1nc2ccccc2s1)c1ccc2c(c1)OCO2 | 14.1 µM (active)
97 | Cc1onc(-c2ccc3c(c2)OCO3)c1-c1ccc2[nH]ccc2c1 | inactive
98 | CC(Sc1nc2ccccc2c(=O)n1CC1CCCO1)C(=O)N(C)c1ccccc1 (stereo unspecified) | inactive
99 | Cc1cc(C(=O)C(=O)N(C)C)c(C)n1-c1ccc([N+](=O)[O-])cc1 | inactive
100 | CCn1c(SCC(=O)N/N=C/c2c[nH]c3ccccc23)nnc1-c1ccc(Cl)cc1 | inactive
101 | Cc1cccc(N2CCN(C(=O)CCS(=O)(=O)c3ccc4c(c3)oc(=O)n4C)CC2)c1C | inactive
